Several values for one entry are separate records, joined by “and”; a condition that tells them apart may be missing. Equal entries are not always repeated. About 83,000 compounds went through this panel and 20% of them were active in at least one assay; those are over-represented in the sample as a whole.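 Cell lines were cultured in 96-well plates, exposed to a single compound concentration, and assessed for percent growth 48 hours later.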 Activity calls are given as the source filed them. Rule for the calls: active = growth percent below 10; inactive = the rest.
Experiments:
Test in all cases: NCI-60 one-dose screen, 48 h (100 = growth as untreated, 0 = no growth, -100 = all killed)
Settings in all cases: 10 µM unless noted
SR leukemia = test system: SR leukemia
RPMI-8226 leukemia = test system: RPMI-8226 leukemia
OVCAR-8 ovarian = test system: OVCAR-8 ovarian
OVCAR-5 ovarian = test system: OVCAR-5 ovarian
OVCAR-4 ovarian = test system: OVCAR-4 ovarian
SK-OV-3 ovarian = test system: SK-OV-3 ovarian
IGROV1 ovarian = test system: IGROV1 ovarian
OVCAR-3 ovarian = test system: OVCAR-3 ovarian
HS 578T breast = test system: HS 578T breast
NCI/ADR-RES ovarian = test system: NCI/ADR-RES ovarian
T-47D breast = test system: T-47D breast
BT-549 breast = test system: BT-549 breast
MDA-MB-435 melanoma = test system: MDA-MB-435 melanoma
SW-620 colon = test system: SW-620 colon
MCF7 breast = test system: MCF7 breast
HCT-116 colon = test system: HCT-116 colon
HCC-2998 colon = test system: HCC-2998 colon
KM12 colon = test system: KM12 colon

SMILES | growth (SR leukemia) | growth (RPMI-8226 leukemia) | growth (OVCAR-8 ovarian) | growth (OVCAR-5 ovarian) | growth (OVCAR-4 ovarian) | growth (SK-OV-3 ovarian) | growth (IGROV1 ovarian) | growth (OVCAR-3 ovarian) | growth (HS 578T breast) | growth (NCI/ADR-RES ovarian) | growth (T-47D breast) | growth (BT-549 breast) | growth (MDA-MB-435 melanoma) | growth (SW-620 colon) | growth (MCF7 breast) | growth (HCT-116 colon) | growth (HCC-2998 colon) | growth (KM12 colon)
c1ccc(-c2cc(-c3cc(-c4ccccc4)on3)no2)cc1 | 61.6% (inactive) | 88.1% (inactive) | 74.6% (inactive) | 77.1% (inactive) | 96.7% (inactive) | 109% (inactive) | 63.6% (inactive) | 127% (inactive) | 116% (inactive) | 69.7% (inactive) | 85.2% (inactive) | 99.4% (inactive) | 102% (inactive) | 51.5% (inactive) | 49.1% (inactive) | 41.8% (inactive) | 94.2% (inactive) | 92.8% (inactive)
Nc1c(C(=O)Nc2ccncc2)sc2nc3c(cc12)CCCCCCCC3 | -27.5% (active) | -49% (active) | -90.6% (active) | -75.8% (active) | -84.6% (active) | -92.1% (active) | -73.7% (active) | -81.8% (active) | -37.1% (active) | -64.8% (active) | -71.2% (active) | -60.8% (active) | -89.9% (active) | -69.2% (active) | -83.4% (active) | -76.3% (active) | -54.3% (active) | -80.4% (active)
O=C1C(N2CCOCC2)=C(I)C(=O)c2ncccc21 | 19.2% (inactive) | 91.2% (inactive) | 69.5% (inactive) | 97.8% (inactive) | 59% (inactive) | 79.3% (inactive) | 54.5% (inactive) | 69.8% (inactive) | 65.1% (inactive) | 75.4% (inactive) | 53.7% (inactive) | 87.1% (inactive) | -69.4% (active) | 69.2% (inactive) | 41.3% (inactive) | 49.4% (inactive) | 86.8% (inactive) | 91.8% (inactive)
O=C(CCCCCCCCC(=O)N/N=C\c1ccccc1O)N/N=C\c1ccccc1O | 13.5% (inactive) | 32.8% (inactive) | 25.5% (inactive) | 67.5% (inactive) | 15.9% (inactive) | 36.9% (inactive) | 29.6% (inactive) | 39.8% (inactive) | 46.8% (inactive) | 14.1% (inactive) | 18.1% (inactive) | 26.9% (inactive) | 33.8% (inactive) | 30.2% (inactive) | 16.9% (inactive) | 13% (inactive) | 44.8% (inactive) | 26.5% (inactive)
Cn1cc(C2=C(c3cccc4ccccc34)C(=O)NC2=O)c2cc(Br)ccc21 | 60.8% (inactive) | 121% (inactive) | 95.9% (inactive) | 126% (inactive) | 124% (inactive) | 90.3% (inactive) | 94.9% (inactive) | 104% (inactive) | 82% (inactive) | 92.2% (inactive) | 81.3% (inactive) | 109% (inactive) | 95.7% (inactive) | 96.1% (inactive) | 84.3% (inactive) | 71.3% (inactive) | 126% (inactive) | 89.7% (inactive)
Cc1ccc(C(=O)N(CCCN)[C@@H](c2nc3cc(Cl)ccc3c(=O)n2Cc2ccccc2)C(C)C)cc1 | -32% (active) | -36.6% (active) | -11.7% (active) | -17.5% (active) | 33.3% (inactive) | 38.6% (inactive) | 8.41% (active) | -13.7% (active) | -12.8% (active) | -30.1% (active) | -41.7% (active) | 24.2% (inactive) | -89.9% (active) | -77.6% (active) | -61.2% (active) | -77.9% (active) | -74.4% (active) | -45.8% (active)
COc1cccc(NC(=O)c2sc3nc(C)c(C(O)c4ccccc4)cc3c2N)c1 (stereo not given) | 6.69% (active) | 13.8% (inactive) | 8.45% (active) | 47.5% (inactive) | 70.3% (inactive) | 12.5% (inactive) | 25.7% (inactive) | -10.4% (active) | 14.6% (inactive) | 7.31% (active) | 35.3% (inactive) | 55.6% (inactive) | 5.31% (active) | 26.5% (inactive) | 17.9% (inactive) | 8.89% (active) | 9.98% (active) | 18% (inactive)
O=C(/C=C/c1ccccc1)c1cccs1 | 94.9% (inactive) and 24.1% (inactive) | 49.3% (inactive) and 6.44% (active) | 97.5% (inactive) and 94% (inactive) | 93.2% (inactive) and 108% (inactive) | 97.7% (inactive) and 87.3% (inactive) | 104% (inactive) and 112% (inactive) | 104% (inactive) and 116% (inactive) | 97% (inactive) and 117% (inactive) | 100% (inactive) | 99.5% (inactive) and 100% (inactive) | 97.3% (inactive) and 104% (inactive) | 104% (inactive) and 107% (inactive) | 88.9% (inactive) and 85.1% (inactive) | 84.6% (inactive) and 98.3% (inactive) | 29.1% (inactive) and 21.7% (inactive) | 74% (inactive) and 57.3% (inactive) | 97.3% (inactive) and 130% (inactive) | 69.6% (inactive) and 70% (inactive)
Cc1ccc(-c2nc3nc(-c4ccc(F)cc4)nc(N4CCCNCC4)c3o2)cc1 | -37.3% (active) | -62.4% (active) | -74.8% (active) | -97.3% (active) | -89% (active) | -88.8% (active) | -88.3% (active) | -96% (active) | -75.9% (active) | -77.7% (active) | -63.8% (active) | -76.9% (active) | -95.7% (active) | -84.6% (active) | -72.4% (active) | -87.2% (active) | -89.3% (active) | -86.3% (active)
N#Cc1ccccc1-c1ccc(Cn2c(-c3cscn3)nc3c(Cl)cccc32)cc1 | 55.2% (inactive) | 48.3% (inactive) | 78.2% (inactive) | 86.8% (inactive) | 62% (inactive) | 82.6% (inactive) | 89.1% (inactive) | 63.3% (inactive) | 85.5% (inactive) | 73.3% (inactive) | 56.3% (inactive) | 76.1% (inactive) | 90.1% (inactive) | 87.6% (inactive) | 64.2% (inactive) | 51.2% (inactive) | 93% (inactive) | 77.1% (inactive)
CC12OC(CC(O)C1O)n1c3ccccc3c3c4c(c5c6ccccc6n2c5c31)C(=O)N(CCN1CCOCC1)C4=O (stereo not given) | 1.71% (active) | 6.35% (active) | 17% (inactive) | 24.7% (inactive) | 22.9% (inactive) | -8.93% (active) | 5.73% (active) | 20.8% (inactive) | 23.1% (inactive) | 15.4% (inactive) | -5.19% (active) | 22.6% (inactive) | 21.7% (inactive) | 16% (inactive) | 4.28% (active) | 14.1% (inactive) | 6.48% (active) | 14.6% (inactive)
CC(=O)N1N=C(c2ccc(F)cc2)CC1c1sc(N(C)Cc2ccccc2)nc1Cl (stereo not given) | 94.6% (inactive) | 75.2% (inactive) | 105% (inactive) | 109% (inactive) | 88.7% (inactive) | 101% (inactive) | 96% (inactive) | 101% (inactive) | 109% (inactive) | 92% (inactive) | 74.1% (inactive) | 95.2% (inactive) | 96.5% (inactive) | 99.4% (inactive) | 76% (inactive) | 84.5% (inactive) | 91.2% (inactive) | 92.4% (inactive)
O=C(Oc1ccc(CO[N+](=O)[O-])cc1)c1ccccc1 | -45.7% (active) | -53.1% (active) | -83.7% (active) | -81.2% (active) | -77.1% (active) | -90.4% (active) | -80.2% (active) | -97% (active) | -25.1% (active) | -82% (active) | -37.4% (active) | -97% (active) | -94% (active) | -56.8% (active) | -54.4% (active) | -86.2% (active) | -81.9% (active) | -78.9% (active)
Cc1ccc(Cl)cc1N1CCN(C(=O)[C@@H]2C[C@@H]2c2ccc(F)cc2)CC1 | 80.4% (inactive) | 62.9% (inactive) | 90.5% (inactive) | 94.4% (inactive) | 85.9% (inactive) | 90.3% (inactive) | 71.1% (inactive) | 95.3% (inactive) | 90.9% (inactive) | 89.7% (inactive) | 83.4% (inactive) | 97.6% (inactive) | 97.6% (inactive) | 101% (inactive) | 90.6% (inactive) | 68.8% (inactive) | 98.8% (inactive) | 85.1% (inactive)
Nc1nc2ccccc2c2c(=O)c3ccc(Cl)cc3sc12 | 84.4% (inactive) | 95.7% (inactive) | 103% (inactive) | 101% (inactive) | 92.1% (inactive) | 98.4% (inactive) | 102% (inactive) | 104% (inactive) | 89.3% (inactive) | 110% (inactive) | 53.9% (inactive) | 94.3% (inactive) | 101% (inactive) | 76% (inactive) | 29.9% (inactive) | 82.1% (inactive) | 114% (inactive) | 87.5% (inactive)
